The record followed here is PubChem BioAssay (Tox21).

Each structure is given as a SMILES string. Inconclusive results are not listed. A call without a number means that no potency is given here. Unmarked numbers belong to inactive results. The source made the active and inactive calls. Calls follow the shape of the dose curve; as a rule, active = well fitted cell-killing curve with a large enough effect in the repeat runs; inconclusive = weak or mixed curves, or effect the other way; inactive = flat fitted curve, though single readings scatter.

Assay [1] can be described thus: cAMP Responsive Elements (CRE) small molecule antagonists, cell-based qHTS assay: qHTS cell viability counter screen (AID 2060913). Also: nearly all actives have a fitted effect of over 40% in size. Also: potency is read from the fitted curve at half-maximal effect. Put shortly: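 HEK293T CRE-bla, 2,000 cells/well, 18 h preincubation; cpd in DMSO + NKH477 0.25 uM final, 3 h 37 C/5% CO2; LiveBLAzer 2 h RT, then CellTiter-Glo 30 min RT, luminescence.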
Assay [2] in a line: cAMP Responsive Elements (CRE) small molecule agonists, cell-based qHTS assay: qHTS cell viability counter screen (AID 2060914). Also: nearly all actives have a fitted effect of over 50% in size. Put shortly:
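Luminescence read-out (CellTiter-Glo, 30 min RT) of ATP-based viability in CRE-bla HEK 293T cells, run in the same wells as the β-lactamase reporter assay after 3 h compound treatment at 37 °C.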

Take `Nc1ccc(O)cc1`: the Potency result in assay [1] and in assay [2] was “inactive” in each case.
With `CC(C)=CCC/C(C)=C/COC=O`, the Potency result in assay [1] and in assay [2] was “inactive” throughout.
Take `CO[C@@H]1[C@@H](O[C@@H]2O[C@H](C)[C@@H](O[C@H]3C[C@@](C)(O)[C@@H](O)[C@H](C)O3)[C@H](N(C)C)[C@H]2O)[C@@H](CC=O)C[C@@H](C)[C@@H](O[C@@H]2CC[C@H](N(C)C)[C@@H](C)O2)/C=C/C=C/C[C@@H](C)OC(=O)C[C@H]1OC(C)=O`: the Potency result in assay [1] and in assay [2] was “inactive” throughout.
On to `Cc1cccc(Nc2ccccc2)c1`, for which the Potency entry in assay [1] and in assay [2] was “inactive” throughout.
In the case of `C=C(C)C(=O)OCCOC(=O)C(=C)C`, the Potency result in assay [1] and in assay [2] was “inactive” in each case.
With `CC(=O)Nc1ccccc1C`, the Potency entry in assay [1] and in assay [2] was “inactive” in each case.
`CCCC1CCC(=O)O1` (configuration not stated): the Potency result in assay [1] and in assay [2] was “inactive” in each case.
For `Cc1cccc(C)c1NC(=O)c1cc(S(N)(=O)=O)c(Cl)cc1O`, the Potency result in assay [1] and in assay [2] was “inactive” throughout.
For `CN1CC(=O)N/C1=N/C(=O)Nc1cccc(Cl)c1`, the Potency entry in assay [1] and in assay [2] was “inactive” throughout.
As for `COc1ccccc1O`, the Potency entry in assay [1] and in assay [2] was “inactive” in each case.
Regarding `CC[C@]12CCCN3CCc4c(n(c5ccccc45)[C@@](O)(C(=O)OC)C1)[C@@H]32`, the Potency entry in assay [1] and in assay [2] was “inactive” each time.
`CC1CC(=O)NN=C1c1ccc(NCC(C)(C)NCC(O)COc2cc(Cl)ccc2C#N)cc1` (configuration not stated): the Potency result in assay [1] and in assay [2] was “inactive” each time.
As to `CCCCC(=O)O[C@]1(C(=O)CO)[C@H](C)C[C@H]2[C@@H]3CCC4=CC(=O)C=C[C@]4(C)[C@@]3(F)[C@@H](O)C[C@@]21C`, the Potency entry in assay [1] and in assay [2] was “inactive” throughout.
As to `O=C1OCc2ccccc21`, the Potency entry in assay [1] and in assay [2] was “inactive” each time.
Take `Fc1c(F)c(F)c(Br)c(F)c1F`: the Potency entry in assay [1] and in assay [2] was “inactive” in each case.
Regarding `Cc1occc(=O)c1O`, the Potency result in assay [1] and in assay [2] was “inactive” throughout.
With `CO[C@]12C[C@@H](COC(=O)c3cncc(Br)c3)CN(C)[C@@H]1Cc1cn(C)c3cccc2c13`, the Potency entry in assay [1] and in assay [2] was “inactive” in each case.
On to `O=c1[nH]c(=O)n([C@H]2CCCO2)cc1F`, for which the Potency entry in assay [1] and in assay [2] was “inactive” in each case.
On to `O=C(NCC1CCCCN1)c1cc(OCC(F)(F)F)ccc1OCC(F)(F)F` (configuration not stated), for which the Potency result in assay [1] and in assay [2] was “inactive” each time.
For `Cc1cscn1`, the Potency entry in assay [1] and in assay [2] was “inactive” in each case.
Turning to `Nc1nnc(-c2ccc([N+](=O)[O-])o2)o1`, the Potency entry in assay [1] and in assay [2] was “inactive” throughout.
On to `CNC(=O)Oc1ccc2c(c1)[C@]1(C)CCN(C)[C@@H]1N2C`, for which the Potency result in assay [1] and in assay [2] was “inactive” each time.
Turning to `CC(=O)N[C@@H](CC(C)C)C(=O)O`, the Potency result in assay [1] and in assay [2] was “inactive” each time.
In the case of `CCCCCCCCCCCCCCBr`, the Potency result in assay [1] and in assay [2] was “inactive” throughout.
Regarding `Cc1ccc([N+](=O)[O-])c(C)c1`, the Potency result in assay [1] and in assay [2] was “inactive” in each case.
As for `NCC1CCC(C(=O)Oc2ccc(CCC(=O)O)cc2)CC1` (configuration not stated), the Potency entry in assay [1] and in assay [2] was “inactive” each time.
Take `CC1=NN(c2ccc(S(=O)(=O)O)cc2)C(=O)C1N=Nc1ccccc1` (configuration not stated): the Potency result in assay [1] and in assay [2] was “inactive” throughout.
On to `O=S(=O)(O)c1cc(O)ccc1O`, for which the Potency result in assay [1] and in assay [2] was “inactive” in each case.
Take `CCCCN=C(N)N=C(N)N`: the Potency result in assay [1] and in assay [2] was “inactive” each time.
On to `CC(C)CCCCCOC(=O)CCCCC(=O)OCCCCCC(C)C`, for which the Potency entry in assay [1] and in assay [2] was “inactive” each time.
In the case of `COC(=O)CCCCC(=O)OC`, the Potency entry in assay [1] and in assay [2] was “inactive” in each case.
Turning to `CC(C)=CCC[C@@](C)(O)[C@H]1CC=C(C)CC1`, the Potency result in assay [1] and in assay [2] was “inactive” in each case.
Turning to `CCOC(=O)N1CCC(Nc2ccc(Cl)cc2N)CC1`, the Potency result in assay [1] and in assay [2] was “inactive” each time.
For the molecule `CC(O)C(=O)O` (configuration not stated), the Potency result in assay [1] and in assay [2] was “inactive” in each case.
`CCCOc1sc(C(=O)N2CCC(c3cc(CN)ccc3F)CC2)c(C)c1Br`: the Potency in assay [1] was 56 µM (active). Moreover, the Potency entry in assay [2] is “inactive”.
Consider `COC(=O)C(C)Oc1ccc(Oc2ncc(C(F)(F)F)cc2Cl)cc1` (configuration not stated), for which the Potency entry in assay [1] and in assay [2] was “inactive” throughout.
With `CC(=O)Nc1c(I)c(NC(C)=O)c(I)c(C(=O)O)c1I`, the Potency entry in assay [1] and in assay [2] was “inactive” throughout.
In the case of `O=C=NCCCCCCN=C=O`, the Potency result in assay [1] and in assay [2] was “inactive” throughout.
In the case of `CCCCC(CC)COC(=O)CCCCCCCC(=O)OCC(CC)CCCC` (configuration not stated), the Potency entry in assay [1] and in assay [2] was “inactive” each time.
Take `CC(C)CC(=O)CC(C)C`: the Potency result in assay [1] and in assay [2] was “inactive” throughout.
Turning to `Cc1ccc(Cl)cc1Cl`, the Potency entry in assay [1] and in assay [2] was “inactive” in each case.
On to `C=CC(=O)OCCCCCCCC(C)C`, for which the Potency entry in assay [1] and in assay [2] was “inactive” in each case.
Turning to `CC(C)c1ccc2ncccc2c1`, the Potency entry in assay [1] and in assay [2] was “inactive” in each case.
In the case of `CCCCO`, the Potency result in assay [1] and in assay [2] was “inactive” each time.
For `Cc1cc(O)c2c(c1)C(=O)c1cccc(O)c1C2=O`, the Potency result in assay [1] and in assay [2] was “inactive” each time.
In the case of `CN(C)CC/C=C1\c2ccccc2COc2ccccc21`, the Potency result in assay [1] and in assay [2] was “inactive” in each case.
Turning to `COC(=O)C1=C(C)NC(C)=C(C(=O)OCCc2ccc(N3CCN(C(c4ccccc4)c4ccccc4)CC3)cc2)C1c1cccc([N+](=O)[O-])c1` (configuration not stated), the Potency result in assay [1] and in assay [2] was “inactive” in each case.
As for `NC1CCCCC1N` (configuration not stated), the Potency result in assay [1] and in assay [2] was “inactive” throughout.
For `CCCCC=O`, the Potency entry in assay [1] and in assay [2] was “inactive” in each case.
`Cc1c(N)cccc1Cl`: the Potency entry in assay [1] and in assay [2] was “inactive” each time.
For `Cc1cc(=O)[nH]c(=O)[nH]1`, the Potency result in assay [1] and in assay [2] was “inactive” in each case.
Consider `Nc1ncn([C@H]2C[C@H](O)[C@@H](CO)O2)c(=O)n1`, for which the Potency entry in assay [1] and in assay [2] was “inactive” throughout.
In the case of `C[C@H]1C[C@H]2[C@@H]3CCC4=CC(=O)C=C[C@]4(C)[C@H]3C(=O)C[C@]2(C)[C@@]1(O)C(=O)CO`, the Potency entry in assay [1] and in assay [2] was “inactive” each time.
In the case of `CC(S)C(=O)NCC(=O)O` (configuration not stated), the Potency entry in assay [1] and in assay [2] was “inactive” each time.
For `CCN(C(=O)N(CC)c1ccccc1)c1ccccc1`, the Potency entry in assay [1] and in assay [2] was “inactive” in each case.
For `Cc1[nH]nc2c1N=C(c1ccccc1Cl)c1cc([N+](=O)[O-])ccc1N2`, the Potency result in assay [1] and in assay [2] was “inactive” each time.
